Bioassay records as filed in PubChem BioAssay.
SARS PLpro yeast: qHTS of Yeast-based Assay for SARS-CoV PLP. S. cerevisiae expressing SARS-CoV PLpro, growth rescue. AID 485353, 2010. 330,000 tested, 0.19% active. Potency, µM (doses to about 32.9 µM), actives largely listed as activators; also: nearly all actives have a fitted effect of over 55% in size
Pf growth 96h: Primary qHTS for delayed death inhibitors of the malarial parasite plastid, 96 hour incubation. P. falciparum luciferase reporter growth, 96 h. Potency, µM (series often up to 28.7 µM), hits mostly inhibitors. 320,000 tested, 6.9% active. AID 504834, 2011; active = well fitted inhibition curve with a large enough effect; inconclusive = small, poorly fitted or top-dose-only effect, or another doubt; inactive = no such curve, though single readings can be large or run the other way
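96 h incubation, 37 C, 5% CO2, of luciferase-reporter P. falciparum-infected RBCs (2% hematocrit, 0.05% parasitemia final) with test compounds; endpoint luminescence.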
Shiga inhibitor: A qHTS for Small Molecule Inhibitors of Shiga Toxin. Vero cells, Shiga toxin protein synthesis inhibition reporter. inhibition, % at 38.7 µM. 290,000 tested, 9.2% active. AID 2315, 2010; in the data active = inhibition mostly above about 28%, no sharp cut-off; inactive = mostly below about 43%
Pf growth 48h: Primary qHTS for delayed death inhibitors of the malarial parasite plastid, 48 hour incubation; P. falciparum luciferase growth in erythrocytes, 48 h; Potency, µM (doses to about 28.7 µM), usual class: inhibitors; 310,000 tested, 5.9% active; AID 504832, 2011; active = well fitted inhibition curve with a large enough effect; inconclusive = small, poorly fitted or top-dose-only effect, or another doubt; inactive = no such curve, though single readings can be large or run the other way
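Firefly luciferase activity from engineered P. falciparum reports growth; inhibitors lower the luminescent signal. Cultures contained 2% hematocrit erythrocytes at 0.1% final parasitemia.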
Cycloheximide cs: Cycloheximide Counterscreen for Small Molecule Inhibitors of Shiga Toxin; cell reporter, cycloheximide protein synthesis inhibition counterscreen; max response, %; 300,000 tested, 12% active; AID 2314, 2010; in the data active = max response mostly above about 13%, no sharp cut-off; inactive = mostly below about 14%; also: read at 38.3 µM for the half of the compounds with a filed dose
NS1 function inh: qHTS Assay for Inhibitors of Influenza NS1 Protein Function; Potency, µM (top dose mostly 46.1 µM); 270,000 tested, 0.4% active; AID 2326, 2010; also: actives are rising curves; nearly all actives have a fitted effect of over 50% in size
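Compounds were scored for reversing the slow growth caused by influenza A NS1 in S. cerevisiae, measured by optical density at 600 nm. Assay medium contained 2% galactose at pH 6.0; NS1-free yeast of the same strain were the positive control.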
Hits are given with their value; . = inactive; ? = inconclusive; / = no result shown; [ ] = another dose, or the depositor's remark. Hits are enriched below; roughly 21% of the tested compounds scored in any of these assays. Unless noted, calls follow the shape of the full dose curve.

SMILES | SARS PLpro yeast | Pf growth 96h | Shiga inhibitor | Pf growth 48h | Cycloheximide cs | NS1 function inh
Cn1c(SCC(=O)Nc2cccnc2Cl)nc2ccccc21 | . | / | / | / | / | /
COc1ccc(CC(=O)Nc2cccc(-c3nnc(-c4ccc(C)cc4)o3)c2)cc1OC | . | . | . | ? | 25 | .
COc1ccccc1CNC(=O)CS(=O)(=O)Cc1ccccc1 | . | 2.6µM | . | . | . | .
COc1ccc(NC(=O)CN2C(=O)NC(C)(c3ccc(C)cc3)C2=O)cn1 (stereo not given) | . | ? | / | . | / | /
COc1ccc(Cc2nnc(-c3cccc(C)c3)o2)cc1OC | ? | . | 43 | . | 21 | .
Cc1ccc(S(=O)(=O)NC(CC(=O)O)c2ccc(F)cc2)cc1 (stereo not given) | . | ? | . | ? | . | .
O=C(CSc1ccccn1)N/N=C/c1c[nH]c2ccccc12 | . | ? | . | . | 14.3 | /
CCOc1cc(/C=N/NC(=O)CCn2nc(C)cc2C)ccc1O | . | . | . | . | . | .
COc1ccc(Cc2nc3ccc(C(=O)N4CCC[C@H]4CO)cc3o2)cc1 | . | . | . | . | . | .
O=C(Nc1ccc(N2CCOCC2)cc1N1CCOCC1)c1ccc(Cl)cc1 | . | ? | . | . | . | .
CC(=O)c1nc(-c2ccccc2)sc1C | . | ? | 77 | . | . | /
COc1ccccc1N(CC(=O)N1CCN(c2ccccc2)CC1)S(=O)(=O)c1ccc(C)cc1 | . | ? | . | ? | . | ?
COc1ccc(/C(=N\Nc2ccccc2C(=O)O)c2ccccc2)cc1 | . | ? | 169.0 | . | 28.9 | /
CC(=O)c1ccc(N2CCN(C(=O)c3cc(-c4ccncc4)nc4ccc(Cl)cc34)CC2)cc1 | ? | . | . | ? | 14 | .
CC(=NCCc1ccccc1)C1=C(O)CSC1=O | . | . | . | . | 28 | .
O=C(Nc1ccc(Cl)c(Cl)c1)N1CCCCCC1 | . | . | 89.7 | . | 51.4 | .
O=C(CSCc1ccc(Cl)cc1)NCc1ccc2c(c1)OCO2 | / | . | . | . | . | .
CC(C)Oc1ccc(C(=O)OCC(=O)NCCNC(=O)COC(=O)c2ccc(OC(C)C)cc2)cc1 | . | 13.1µM | . | ? | . | .
OC1CC2CC[C@H](C1)N2CCCN1c2ccccc2Sc2ccc(Cl)cc21 (stereo not given in full) | / | / | / | / | / | .
Oc1ccccc1-c1nc2cnccn2c1Nc1ccc2c(c1)OCCO2 | . | / | 51 | ? | 30 | .
CCc1ccccc1NC(=O)CNC(=O)c1n[nH]c(=O)c2ccccc12 | . | . | / | . | / | /
Cc1c(C(=O)O)sc(=S)n1-c1ccc(Cl)cc1 | . | . | . | . | . | .
O=c1[nH]c(=S)n(C2CC2)c(O)c1/C=N/Nc1cccc2ccccc12 | . | . | 72 | . | 25 | ?
O=C(Nc1ccc2c(c1)OCCO2)NC1CCCCC1 | . | ? | 53 | . | 44 | .
CCN(CC(=O)Nc1cc(Cl)ccc1C)C(=O)CC1CCCC1 | . | / | / | / | / | /
SMILES | SARS PLpro yeast | Pf growth 96h | Shiga inhibitor | Pf growth 48h | Cycloheximide cs | NS1 function inh
O=C(N1CCOCC1)N1CCN(S(=O)(=O)N2CCCCC2)CC1 | . | 4.1µM | . | . | . | .
C=CCn1c(-c2ccc(OC)cc2)csc1=Nc1c(C)n(C)n(-c2ccccc2)c1=O | . | 15µM | . | / | . | .
CCC(=O)N1CCN(c2ccc(NC(=O)c3cc4ccccc4o3)cc2Cl)CC1 | . | . | . | ? | 16.9 | .
COc1c2ccccc2nc2ccccc12 | . | . | . | 2.1µM | . | .
CCCCCC=CCC=CCCCCCCCC(=O)OCC | / | . | / | . | / | /
Cc1cc(C(=O)Nc2ccc(N3CCOCC3)c(Cl)c2)c(C)o1 | . | . | 42 | . | 34 | .
O=C(O)c1ccccc1C(=O)Nc1ccc(-c2csc(-c3ccccc3)n2)cc1 | . | . | 73 | . | 54 | ?
Cc1ccc(-c2nc(CSCC(=O)NCC3CCCO3)c(C)o2)cc1 (stereo not given) | . | ? | . | . | . | .
CCC/C(=N\NC(=O)c1ccc(CSc2nncn2C)cc1)c1ccccc1 | ? | . | . | . | . | ?
NNC(=O)c1cc2cc3ccccc3nc2s1 | . | 13µM | . | ? | 45 | /
COC(=O)c1c(NC(=O)COC(=O)CC(NC(C)=O)c2ccccc2)sc(C)c1C (stereo not given) | . | . | / | . | / | /
Cc1cccc(-c2nc(C#N)c(NCC3CCCO3)o2)c1 (stereo not given) | . | . | 89 | . | 44 | .
CCOc1ccc(C(=O)OC(C)CN2CCCCC2)cc1 (stereo not given) | . | ? | 26 | . | . | .
N/C(=N\OC(=O)COc1ccc(Cl)cc1)c1ccc(Cl)cc1 | . | . | . | . | . | .
COc1ccnc(N=CNOCc2ccc(F)cc2Cl)c1C#N | . | / | . | . | . | .
COc1ccc(CC(=O)Nc2cc(C)on2)cc1OC | . | / | . | . | . | .
CCOc1ccccc1Nc1nc(N)nc(CSc2nccc(C)n2)n1 | . | . | . | . | . | .
Cc1cccc(-c2noc(CCCC(=O)NCC3CCCO3)n2)c1 (stereo not given) | . | . | . | . | . | .
COc1ccc([N+](=O)[O-])cc1NC(=O)C(C)OC(=O)CC1CCCC1 (stereo not given) | . | . | / | ? | / | /
CCOc1ccc(S(=O)(=O)N2CCN(Cc3ccc4c(c3)OCO4)CC2)cc1C | . | . | . | . | . | .
CCC(=O)Oc1ccc(C(=O)Nc2c[nH]c(=O)[nH]c2=O)cc1 | . | . | . | . | . | .
Cc1nn(Cc2ccccc2)c(C)c1CNC(=O)CN=C1NS(=O)(=O)c2ccccc21 | . | . | / | ? | / | /
O=C(CCNC(=O)c1ccccc1Cl)Nc1nccs1 | . | . | . | . | . | /
O=C(CSc1nnc(CCCN2C(=O)c3cccc4cccc(c34)C2=O)n1-c1ccccc1)N1CCCCC1 | . | ? | . | 12µM | . | .
O=C(CN1CC[n+]2c(-c3ccccc3)csc21)c1ccc(Br)cc1 | . | ? | . | 7.4µM | . | ?
